Assay results as given in PubChem BioAssay (NCI).
The panel holds about 83,000 compounds, 20% with a hit somewhere; the sample as a whole holds those more often.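 The test compound was applied at a single concentration to cells in 96-well plates for 48 hours, and percent growth was recorded.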 Values without a mark were called inactive. The source made the active and inactive calls. How the source made its calls: active means growth percent below 10; inactive means the rest.

Key:
Test in all cases: NCI-60 one-dose screen, 48 h (100 = growth as untreated, 0 = no growth, -100 = all killed)
Conditions in all cases: 10 µM unless noted
[1] = tested on: NCI-H23 lung
[2] = tested on: NCI-H226 lung
[3] = tested on: NCI-H322M lung
[4] = tested on: HOP-62 NSCLC
[5] = tested on: NCI-H460 lung
[6] = tested on: NCI-H522 lung
[7] = tested on: A549/ATCC NSCLC
[8] = tested on: 786-0 renal
[9] = tested on: DU-145 prostate
[10] = tested on: K-562 leukemia
[11] = tested on: MALME-3M melanoma
[12] = tested on: MDA-MB-231 breast
[13] = tested on: RXF 393 renal
[14] = tested on: SF-268 CNS
[15] = tested on: SF-295 CNS
[16] = tested on: SF-539 CNS
[17] = tested on: UACC-257 melanoma
[18] = tested on: M14 melanoma
[19] = tested on: HCT-15 colon
[20] = tested on: COLO 205 colon

Row | Structure (SMILES) | growth [1] | growth [2] | growth [3] | growth [4] | growth [5] | growth [6] | growth [7] | growth [8] | growth [9] | growth [10] | growth [11] | growth [12] | growth [13] | growth [14] | growth [15] | growth [16] | growth [17] | growth [18] | growth [19] | growth [20]
1 | Cc1ccc(NC(=O)COC(=O)c2ccc(S(=O)(=O)N3CCCCCC3)cc2)cc1 | 107% | 90.8% | 131% | 96.4% | 106% | 96% | 97.2% | 103% | 108% | 103% | 127% | 101% | 88.9% | 94.6% | 88.9% | 105% | 94.3% | 126% | 105% | 
2 | C/C(=N/N=C(N)N)c1ccc(N)cc1 | 100% | 102% | 79.2% | 91.5% | 106% | 91.5% | 103% | 96% | 107% | 94.6% | 115% | 104% | 98.5% | 114% |  | 96.3% | 150% | 95.9% |  | 
3 | O=C(COC(=O)[C@H](C[Se][Se]C[C@H](NC(=O)c1ccc(Br)cc1F)C(=O)OCC(=O)c1ccc(F)cc1)NC(=O)c1ccc(Br)cc1F)c1ccc(F)cc1 | -37.3% (active) | -73.2% (active) | -23.2% (active) | -6.31% (active) | -35.6% (active) | -85.2% (active) | -41.2% (active) | -94.6% (active) | -100% (active) | -1.8% (active) | -64.4% (active) | -82.2% (active) | -99.3% (active) | -74.1% (active) | -65.8% (active) | -98.5% (active) | -50.2% (active) | -64.6% (active) | -42.6% (active) | 
4 | O=C1c2ccccc2-c2c1nc1ccccc1[n+]2[O-] | 102% | 106% | 97% | 102% | 102% | 93.1% | 108% | 103% | 108% |  | 90.2% | 108% |  | 98.2% | 108% | 101% | 107% | 97.9% | 101% | 111%
5 | S=C(c1ccccc1)N1CCN(c2cccc(Cl)c2)CC1 | 101% | 99.3% | 104% | 102% | 111% | 87.5% | 87.8% | 107% |  | 54.8% | 97.4% | 105% | 108% |  | 82.9% | 105% | 103% | 113% | 105% | 100%
6 | CN=C(NC)N/N=C(C)\C=N\NC(=NC)NC | 104% | 98.8% | 107% | 100% | 104% | 102% | 100% | 102% | 109% |  | 105% | 97.8% |  | 99.5% | 96.5% | 99.1% | 100% | 101% | 101% | 102%
7 | OCCOc1c(Cl)cc(Cl)cc1Cl | 101% | 111% | 114% | 108% | 108% | 108% | 93.9% | 104% | 115% |  | 101% | 87.3% |  | 103% | 100% | 102% | 90.3% | 107% | 104% | 114%
8 | O=Nc1ccc(O)c(=O)cc1 | 70.6% | 38.4% | 88.3% | 88.1% | 114% | -74.1% (active) | 110% | 15.9% |  | 9.11% (active) | -4.09% (active) | 41.6% | -42.1% (active) |  | 125% | 47.8% | 37.4% | 30.4% | 10.2% | -21.6% (active)
9 | Cc1nc(N)[nH]c(=O)c1C | 97.4% | 97% | 96.6% | 103% | 106% | 102% | 103% | 103% | 109% | 86.9% | 156% | 102% | 104% | 114% |  | 107% | 87% | 105% |  | 
10 | NC(N)=N/N=C(/c1ccccc1)c1ccc(Cl)cc1 | 83.9% | 88.8% | 57.7% | 85% | 52.3% | 59.5% | 68.3% | 69.1% | 83% | 42.5% | 115% | 105% | 94.9% | 62.2% |  | 93.3% | 38.4% | 59.6% | 56.6% | 
11 | S=C(Nc1ccc(C2=NCCN2)cc1)Nc1ccc(C2=NCCN2)cc1 | 82.7% | 86.8% | 117% | 99.6% | 106% | 97.2% | 99.9% | 98.2% | 107% | 91.4% | 111% | 113% | 101% | 120% | 96.7% | 93.4% | 93.8% | 94.5% | 101% | 
12 | COC(=O)[C@]1(CCSC)N[C@H](c2cn(-c3ccccc3)nc2C)[C@@H]2C(=O)N(c3ccccc3)C(=O)[C@@H]21 | 94.9% | 99.7% | 115% | 107% | 106% | 97.4% | 103% | 104% | 119% |  | 105% | 109% | 109% | 114% | 106% |  | 113% | 95.9% | 112% | 112%
13 | Cc1[nH]n(C(N)=S)c(=O)c1N=Nc1ccc(F)c(Cl)c1 | 102% | 87% | 110% | 92.1% | 114% | 94.6% | 106% | 95.6% | 100% | 95.3% | 110% | 89.1% | 131% | 92.2% | 103% | 108% | 124% | 100% | 104% | 
14 | Cc1nn(-c2ccccc2)c2nc(Cl)c(/C=C/C(=O)c3ccccc3)c(-c3ccccc3)c12 | 102% | 89.7% | 105% | 114% | 106% | 89.9% | 110% | 106% | 115% |  | 101% | 111% | 103% | 106% | 105% |  | 114% | 90.1% | 101% | 121%
15 | COc1cc(OC)c2sc(-c3ccc(-n4cncc4-c4ccc(N)cc4)cc3)nc2c1 | 101% | 98.7% | 84.7% | 110% | 78.7% | 84.8% | 60% | 71.8% | 80.3% | 59.9% | 84.4% | 87.3% | 81.5% | 74.5% | 48.1% | 84.6% | 69.8% | 76.4% |  | 
16 | COc1ccc(-c2cn(-c3ccccc3)c(-c3ccccc3)n2)cc1OC | 75.7% | 62.4% | 88.4% | 102% | 70.5% | 75.4% | 85.8% | 83.7% | -22.9% (active) | 14.8% | 111% | 73.8% | 102% | 47.9% | 94.7% | 79.6% | 105% | 87% | 17.1% | 
17 | O=Cc1c[nH]c2ccc(NC(=O)OCc3ccccc3)cc12 | 95.4% | 89.7% | 88.6% | 105% | 68.4% | 94.1% | 106% | 95.8% | 113% | 72.2% | 186% | 88.4% | 96.6% | 102% |  | 110% | 85.6% | 105% | 67.1% | 
